± gives the uncertainty stated by the source.
test system: U87; experiment: cell viability relative to vehicle control; higher = less growth inhibition (less active); conditions: 10 µM; 72 h
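Also: viable cell number estimated from Alamar Blue fluorescence read at 560/90, part of a single-dose primary screen of an FDA-approved drug library.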

SMILES | cell viability [%]
C#C[C@]1(O)CC[C@H]2[C@@H]3CCc4cc(O)ccc4[C@H]3CC[C@@]21C | 102 ± 2.1
NC[C@H]1CC[C@H](C(=O)Oc2ccc(CCC(=O)O)cc2)CC1 | 104.6 ± 0.48
C[C@]12C[C@H](O)[C@H]3[C@@H](CCC4=CC(=O)CC[C@@]43C)[C@@H]1CC[C@@H]2C(=O)CO | 105 ± 1.5
COc1ccc(CC2c3cc(OC)c(OC)cc3CC[N+]2(C)CCC(=O)OCCCCCOC(=O)CC[N+]2(C)CCc3cc(OC)c(OC)cc3C2Cc2ccc(OC)c(OC)c2)cc1OC (stereo not given) | 110 ± 0.2
CC(=O)Nc1ccc(CC(=O)O)cc1 | 100 ± 1.1
O=C(NCCN1CCOCC1)c1ccc(Cl)cc1 [4-Chloro-N-(2-morpholin-4-yl-ethyl)-benzamide] | 80.9 ± 3.8
CCc1nn(CCCN2CCN(c3cccc(Cl)c3)CC2)c(=O)n1CCOc1ccccc1 [Nefazodone] | 100.5 ± 0.27
CCOC(=O)[C@H](CCc1ccccc1)N[C@H]1CCc2ccccc2N(CC(=O)O)C1=O | 107 ± 1.2
COc1cc(N)c(Cl)cc1C(=O)NC1CCN(CCCOc2ccc(F)cc2)CC1OC (stereo not given) [Cisapride] | 103.5 ± 0.4
Oc1ccc(/C=C/c2cc(O)cc(O)c2)cc1 [resveratrol] | 100.5 ± 0.97
COc1ccc2c(c1)c(CC(=O)O)c(C)n2C(=O)c1ccc(Cl)cc1 [Indomethacin] | 105.6 ± 0.41
O=C(CCNNC(=O)c1ccncc1)NCc1ccccc1 | 107.8 ± 0.97
O=C(O[C@@H]1C[C@@H]2C[C@H]3C[C@H](C1)N2CC3=O)c1c[nH]c2ccccc12 | 105.8 ± 0.72
OC[C@H]1O[C@@H](Oc2cc(O)cc(/C=C/c3ccc(O)cc3)c2)[C@H](O)[C@@H](O)[C@@H]1O | 99.7 ± 3.1
CN1CCN2c3ncccc3Cc3ccccc3C2C1 (stereo not given) | 108 ± 2.1
C=C1/C(=C\C=C2/CCC[C@]3(C)[C@@H]([C@H](C)CCCC(C)(C)O)CC[C@@H]23)C[C@@H](O)C[C@@H]1O | 105 ± 2.2
Nc1c2c(nc3ccccc13)CCCC2 | 110 ± 18
CC(C)[C@H](N)C(=O)OCCOCn1cnc2c(=O)nc(N)[nH]c21 | 103 ± 1.8
CCCCN1CCCC1CNC(=O)c1cc(C#N)c2ccccc2c1OC (stereo not given) [Nafadotride] | 102 ± 1.5
CC1(C)C[C@@H]1C(=O)N/C(=C\CCCCSC[C@H](N)C(=O)O)C(=O)O | 129 ± 3.1

SMILES | cell viability [%]
CC(C(=O)O)c1ccc(CC2CCCC2=O)cc1 (stereo not given) | 99.3 ± 2.7
CN1CCC(=C2c3ccccc3C=Cc3ccccc32)CC1 [Cyproheptadine] | 103.33 ± 0.068
CN(CCCN1c2ccccc2CCc2ccccc21)CC(=O)c1ccc(Cl)cc1 | 107 ± 2.2
COc1ccc(C(=O)NCc2ccc(OCCN(C)C)cc2)cc1OC | 95.8 ± 3.2
N#Cc1ccc(C(c2ccc(C#N)cc2)n2cncn2)cc1 | 103 ± 1.3
CCc1ccc(CCOc2ccc(CC3SC(=O)NC3=O)cc2)nc1 (stereo not given) | 105 ± 3.6
CN1CCC(=C2c3ccccc3CC(=O)c3sccc32)CC1 | 109 ± 3.3
C[C@@H](c1ncncc1F)[C@](O)(Cn1cncn1)c1ccc(F)cc1F | 106 ± 1.7
Cc1cccc(C)c1NC(=O)C(C)N (stereo not given) | 104 ± 2.3
CN1C(C(=O)Nc2ccccn2)=C(O)c2ccccc2S1(=O)=O [Piroxicam] | 103 ± 3.7
COc1cc2nc(N(C)CCCNC(=O)C3CCCO3)nc(N)c2cc1OC (stereo not given) | 101 ± 1.4
O=C(c1ccccc1)c1ccc2n1CCC2C(=O)O (stereo not given) [Ketorolac Tromethamine] | 101.2 ± 0.98
Cc1cccc(CCN2CCC(C(=O)c3ccc(NS(C)(=O)=O)cc3)CC2)n1 | 102.6 ± 0.96
CC12CC3CC(C)(C1)CC(N)(C3)C2 | 123 ± 1.4
CC(Oc1c(Cl)cccc1Cl)C1=NCCN1 (stereo not given) | 113 ± 11
CN(C)CC[C@@H](c1ccc(Cl)cc1)c1ccccn1 | 104 ± 1.6
COc1nc(C)nc(Cl)c1NC1=NCCN1 | 102 ± 1.7
CC[C@H]1OC(=O)[C@H](C)[C@@H](O[C@H]2C[C@@](C)(OC)[C@@H](O)[C@H](C)O2)[C@H](C)[C@@H](O[C@@H]2O[C@H](C)C[C@H](N(C)C)[C@H]2O)[C@](C)(OC)C[C@@H](C)C(=O)[C@H](C)[C@@H](O)[C@]1(C)O | 107 ± 1.2
O=C(O)COCCN1CCN([C@H](c2ccccc2)c2ccc(Cl)cc2)CC1 | 101.2 ± 0.57
COc1ccccc1N1CCN(CCCNc2cc(=O)n(C)c(=O)n2C)CC1 | 109 ± 1.7

Reference: the supplement of paper PMC3898565
